Shn3 inh set2 – inhibitors of Schnurri-3 3'UTR reporter in osteoblasts. inhibition, % at 12.5 µM. Clone20 osteoblast Shn3 3'UTR firefly luciferase, 24 h. hit rate 0.52% among 360,000;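 active = mean inhibition of at least 75% with every replicate also reaching 75%; inconclusive = mean inhibition at least 75% but some replicate below; inactive = mean inhibition below 75%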;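 note: 0% = median of neutral control wells and 100% = pilot-screen positive control compound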
Env fusion inh – inhibitors of HIV Env-mediated cell fusion; hit rate 1.1% among 360,000; inhibition, % at 12.3 µM; AID 651610; HeLa-JRFL Env/CEM21 cell fusion, luciferase;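 active = mean replicate inhibition score of at least 50 and every replicate individually at or above 50; inconclusive = only one of the two criteria met; inactive = mean below 50 and not all replicates reaching 50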;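 note: 0% = plate neutral controls and 100% = maraviroc near 300 nM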
PAX8 inh HTS – inhibitors of PAX8 transcriptional activity in RMG-I cells; RMG-I TPO-luciferase reporter, SteadyGlo, 24 h; inhibition, % at 12.6 µM; hit rate 1.2% among 360,000; AID 652154;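 active = mean replicate inhibition at least 60% with every replicate also reaching 60%; inconclusive = only one of the two criteria is met; inactive = mean below 60% and not all replicates reaching 60%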;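 note: luciferase light reporting Pax8 driven TPO promoter activity; plate controls were median of neutral control wells for no effect and mitoxantrone controls for full effect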
NSD2 inh – blocks human histone methyltransferase NSD2 | inhibition, % at 12.5 µM | O96028 | hit rate 0.54% among 310,000 | NSD2 peptide methylation, AlphaScreen, 120 min | AID 743445; in the data active = inhibition above about 50%
Glyco luc inh – N-linked glycosylation inhibition; D54 ERlucT glycosylation luciferase reporter, 24 h; percent of 100 nM tunicamycin response; reporter increase, % at 12.5 µM; hit rate 0.23% among 360,000; AID 588692;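 active = mean luciferase reporter signal, scaled so untreated is 0 and the glycosylation-blocking control 100, at or above a set limit in every replicate; inconclusive = mean reaches the limit but not every replicate does; inactive = mean below the limit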;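 note: luciferase carries N-glycosylation sites so blocking glycosylation raises the light; 0% = median of neutral control wells and 100% = median of 100 nM tunicamycin wells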
EBV LMP1 NFkB – Epstein-Barr LMP1 NF-kappaB reporter inhibition; hit rate 0.69% among 350,000; LMP1-induced NF-kappaB luciferase reporter cells, luminescence; inhibition, % at 12.5 µM; AID 504558; in the data active = inhibition above about 41%; inconclusive = no clear call, values can overlap the other calls;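 note: 0% = neutral control wells and 100% = reference inhibitor control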
The depositor's hits bear a star; ? = inconclusive; · = no result shown; ! = repeats disagree; [ ] = another dose, or the depositor's remark. An excerpt weighted towards active compounds, which were near 2.8% of everything screened.

SMILES	Shn3 inh set2	Env fusion inh	PAX8 inh HTS	NSD2 inh	Glyco luc inh	EBV LMP1 NFkB
CC(=NNC(=S)N1CC2CCC(CC2)C1)c1ccncn1	88.4*	51.8	15.2	1.4	-12.4	35.2
O=C(CCCN1C(=O)/C(=C/c2ccccc2Cl)SC1=S)NNC(=O)c1ccccc1	10.0	29.6	26.3	-0.3	-1.6	23.4
CC(Oc1ccc(F)cc1)C(=O)Nc1nc(-c2ccccn2)cs1 (stereo not given)	62.3	43.8	68.6*	-4.0	1.0	14.2
CCN1CCN(c2ccc(S(=O)(=O)N3CCOCC3)cc2NC(=O)/C=C/c2ccc([N+](=O)[O-])cc2)CC1	2.8	-16.1	72.2*	·	-11.4	2.2
COc1ccccc1N(C)S(=O)(=O)c1ccc(C(=O)NC(C)(C)C)cc1	-7.1	-16.5	·	-0.8	2.0	-11.4
CN(c1ccccc1)S(=O)(=O)c1ccc(Cl)c(C(=O)Nc2nc3ccccc3[nH]2)c1	20.4	71.8*	15.8	2.9	-8.5	13.5
O=C1c2ccccc2C(=O)c2cc(N3CCCCC3)ccc21	42.3	-138.7	8.7	8.0	-19.5	44.8*
CCN(CC)CC#CCC(C)(c1ccccc1)c1ccccc1	9.1	65.3*	·	32.8	-3.1	-6.7
COc1ccccc1CCNC(=O)CSc1nc(-c2ccco2)cc(C(F)(F)F)n1	23.2	59.2*	16.1	·	0.3	-1.7
CN1c2ccc(-c3ccc(F)cc3)cc2[C@@H]2[C@@H](CCN2C(=O)c2cccc(F)c2)[C@@H]1CO	·	·	-8.4	·	·	·
CCCCC1(Cc2ccc([N+](=O)[O-])cc2)C(=O)N(c2ccccc2)N(c2ccccc2)C1=O	91.9*	132.8*	20.4	-0.8	-16.6	26.9
O=C(C[C@@H]1CC[C@@H]2[C@H](COC[C@H](O)CN2C(=O)c2ccc3c(c2)OCO3)O1)NC1Cc2ccccc2C1	·	·	-6.6	·	·	·
C=CCC[C@H](Cc1ccc(F)cc1)C(=O)OC[C@H](Cc1c[nH]c2ccccc12)NC(=O)[C@H](CC=C)CC(=O)N(CCO)Cc1ccccc1	82.8	45.7	97.4*	·	-4.0	0.6
C[C@H]1CCCCO[C@@H](CN(C)C(=O)NC2CCCCC2)[C@@H](C)CN([C@@H](C)CO)C(=O)c2cc(NC(=O)Nc3cccc4ccccc34)ccc2O1	·	-6.5[16.7 µM]	13.4	·	·	·
COc1ccc(/C=N/N2C(C)CCCC2C)cc1O (stereo not given)	-0.9	4.5	17.6	-2.4	0.8	-4.9
CCOC(=O)c1ccc(NC(=O)CSc2nc(N3CCOCC3)nc(N3CCOCC3)n2)cc1	15.6	13.4	-0.8	-1.7	-1.0	65.7*
Cc1noc(C)c1S(=O)(=O)N(C)C[C@H]1OCCCC[C@@H](C)Oc2ccc(NS(=O)(=O)c3ccccc3)cc2C(=O)N([C@@H](C)CO)C[C@H]1C	·	-25.1[16.7 µM]	18.4	·	·	·
Nc1cc(-c2ccccc2)nn1S(=O)(=O)c1ccc(F)cc1	29.1	79.3*	18.0	·	-6.3	-6.0
C/C(=N\NC(=O)c1cc2ccccc2cc1O)c1ccccn1	97.3*	59.0*	58.8	·	-20.8	?
COc1ccccc1CNC(=O)C[C@H]1CC[C@H](NC(=O)CN(C)C)[C@H](CO)O1	·	-0.9[16.7 µM]	-11.2	·	·	·
CCN1C[C@@H]2[C@@H]3C(=O)N(Cc4ccccc4)C(=O)[C@@H]3[C@](Cc3ccccc3)(C1=O)N2C(=O)c1ccc(C(C)(C)C)cc1	6.7	3.8	16.8	·	-1.6	-1.4
Cc1nnc(N2CCCC(C(=O)NCc3cccc(F)c3)C2)c2nn(-c3ccccc3)c(C)c12 (stereo not given)	47.3	18.3	65.1*	1.9	16.2	6.9
Cc1ccc(S(=O)(=O)CCC(=O)Nc2nc(-c3ccncc3)cs2)cc1	22.4	-8.1	20.0	1.8	-6.2	31.4
C[C@H]1CCCCO[C@H](CN(C)Cc2ccc(Cl)c(Cl)c2)[C@@H](C)CN([C@@H](C)CO)C(=O)c2cc(NC(=O)Cc3ccccc3)ccc2O1	·	13.4[16.7 µM]	?	·	·	·
CCC(=O)Nc1ccc2c(c1)C(=O)N(C)C[C@H](OC)[C@H](C)CN(C(=O)C1CC1)[C@H](C)CO2	·	·	-7.5	·	·	·
SMILES	Shn3 inh set2	Env fusion inh	PAX8 inh HTS	NSD2 inh	Glyco luc inh	EBV LMP1 NFkB
Cc1cccc(COCC(Cc2ccccc2)N2CCN(C(=O)c3cccc(Cl)c3)CCC2=O)c1 (stereo not given)	14.2	66.2*	33.1	·	-3.7	4.6
CCCN1[C@@H]2c3ccc(/C=C/c4ccccc4)c(=O)n3C[C@@H]2[C@@H](CO)[C@@H]1C(=O)N1CCOCC1	·	·	68.9*	·	·	·
COC(=O)c1[nH]c2c(c1C)C(=O)CC(c1ccc(OC)c(OC)c1)C2 (stereo not given)	22.1	-15.0	-0.1	-0.2	-1.0	4.9
Cc1ccc(S(=O)(=O)Nc2ccc3c(c2)C(=O)N([C@H](C)CO)C[C@H](C)[C@@H](CN(C)S(=O)(=O)c2cccs2)OCCCC[C@H](C)O3)cc1	·	-24.1[16.7 µM]	77.2*	·	·	·
COc1ccc(OC)c(-c2nnc3n2N=C(c2ccc(OC)c(OC4CCOC4)c2)CS3)c1 (stereo not given)	11.9	-182.4	96.8*	·	9.6	26.2
COCC(=O)N1[C@H](C#N)[C@H](c2ccccc2-c2cccc(F)c2)[C@H]1CO	·	·	-20.9	·	·	·
